Source: PubChem (Broad Institute)
The full list was thinned out, with hits kept by preference.
NOMO-1 viab: NOMO-1 AML cell viability reduction, primary screen, STK33 inhibitor project, CellTiter-Glo luminescence; hit rate 7.5% among 37,000; NOMO-1 AML viability, 72 h; inhibition, % (test concentration not listed); in the data active = inhibition above about 80%
STK33 kin inh: STK33 kinase inhibitors, primary screen, biochemical, luminescence, ADP-Glo, MBP substrate; hit rate 0.44% among 27,000; Serine/threonine-protein kinase 33 (Homo sapiens), Q9BYT3; inhibition, % at 12.5 µM; in the data active = inhibition above about 20%
Target sequence (Q9BYT3 whole entry, looked up): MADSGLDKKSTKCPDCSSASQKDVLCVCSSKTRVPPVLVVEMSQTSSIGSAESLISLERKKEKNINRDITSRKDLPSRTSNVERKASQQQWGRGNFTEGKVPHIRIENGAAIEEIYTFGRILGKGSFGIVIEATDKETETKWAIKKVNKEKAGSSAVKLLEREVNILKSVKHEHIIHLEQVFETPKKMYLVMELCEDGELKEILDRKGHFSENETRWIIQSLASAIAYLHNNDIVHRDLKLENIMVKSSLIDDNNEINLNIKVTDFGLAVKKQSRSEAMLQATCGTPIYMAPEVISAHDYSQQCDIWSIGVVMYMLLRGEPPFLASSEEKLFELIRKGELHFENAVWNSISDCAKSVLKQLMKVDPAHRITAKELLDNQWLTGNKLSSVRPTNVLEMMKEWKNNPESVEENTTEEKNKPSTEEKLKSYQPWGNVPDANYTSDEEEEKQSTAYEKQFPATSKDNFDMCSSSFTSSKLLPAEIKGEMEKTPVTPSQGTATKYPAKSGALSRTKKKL
PD-1 reverse act: activators reversing PD-1 mediated T-cell inhibition, primary screen, luminescence, primary human CD4 T cells, PD-L1 beads; 29,000 tested, under 10 active; CellTiter-Glo 96 h; activation, % (concentration not given with the values); call rule not given here;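 also: 0% = median vehicle wells and 100% = positive control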
* = called active by the depositor; ? = inconclusive; / = no result shown.

SMILES | NOMO-1 viab | STK33 kin inh | PD-1 reverse act
COc1cc(OC)cc(C2C(C#N)=C(N)Oc3n[nH]c(-c4cccnc4)c32)c1 (stereo not given) | 1 | -5 | /
CC1=CC(C)C2(COC(=O)Nc3ccccc3)COC(c3cccnc3)C1C2C (stereo not given) | 105* | / | 0
C[C@@H]1CN([C@H](C)CO)C(=O)c2cccc(NS(=O)(=O)c3ccc(Cl)cc3)c2O[C@H]1CN(C)Cc1ccc(-c2ccccc2)cc1 | 25 | / | /
COc1ccc(C)cc1S(=O)(=O)N(C)CC(=O)Nc1cccc(F)c1 | 0 | 0 | 1
C[C@H]1CN([C@@H](C)CO)C(=O)c2cccc(NC(=O)c3ccc(-c4nccs4)cc3)c2O[C@H]1CN(C)Cc1ccc(-c2ccccc2)cc1 | 58 | / | -3
C[C@@H]1CN([C@H](C)CO)C(=O)c2cc(NS(=O)(=O)c3ccc(Cl)cc3)ccc2O[C@@H]1CN(C)Cc1ccc(-c2ccccc2)cc1 | 109* | / | -1
Cn1c(SCC(=O)c2ccc([N+](=O)[O-])cc2)nnc1-c1cc2ccccc2cc1O | 48 | 2 | -7
Cc1ccc(S(=O)(=O)N(C)C[C@@H]2Oc3ccc(NC(=O)Nc4ccc5c(c4)OCO5)cc3CC(=O)N([C@@H](C)CO)C[C@@H]2C)cc1 | 108* | -1 | /
C[C@@H]1CCCCO[C@@H](CN(C)Cc2ccccc2)[C@@H](C)CN([C@H](C)CO)C(=O)c2cc(NC(=O)Cc3ccccc3)ccc2O1 | 5 | 0 | -1
CC(C)CC(C(=O)c1ccccc1)c1ccccc1 (stereo not given) | 49 | / | 0
CC(=O)NC1C(=O)Nc2ccccc2S(=O)(=O)C1c1ccccc1 (stereo not given) | -13 | / | 0
COc1ccc(Nc2nc(NC(C)(C)C)nc(OC)n2)c(OC)c1 | -8 | -2 | /
C=C(C(=O)O[C@H]1C[C@]2(C)C(C(C=O)CC[C@H]2O)[C@H]2OC(=O)C(=C)[C@H]12)C(O)CO (stereo not given in full) | 104* | 1 | -12
C[C@@H]1CN([C@H](C)CO)C(=O)c2cccc(NS(C)(=O)=O)c2O[C@@H]1CN(C)Cc1ccc(C(=O)Nc2ccccc2N)cc1 | 77 | / | -1
COc1cc2c(cc1-c1coc3cc(O[C@@H]4O[C@H](CO)[C@@H](O)[C@H](O)[C@H]4O)ccc3c1=O)OCO2 | -2 | -1 | 1
C[C@@H]1CN([C@@H](C)CO)C(=O)c2cc(NS(=O)(=O)c3ccc(Cl)cc3)ccc2O[C@H]1CN(C)Cc1ccc(C(F)(F)F)cc1 | 107* | 6 | -2
C[C@H]1CN([C@@H](C)CO)C(=O)c2cc(NC(=O)CCC(F)(F)F)ccc2O[C@@H]1CN(C)Cc1ccc(C(=O)Nc2ccccc2N)cc1 | ? | / | 0
Cc1ccc(C(=O)CCNc2ccc3c(c2)oc2ccccc23)o1 | -2 | 2 | -10
Oc1ccc(/C=N/c2nccs2)cc1 | -4 | / | -2
COc1ccc(/C=C2/C(=O)C(C)(C(C)C)CCC2C)cc1 (stereo not given) | 94* | / | 1
COC(=O)C(NC(=O)c1ccc([N+](=O)[O-])o1)C(C)C (stereo not given) | 113* | -3 | /
C#CCOc1ccc(C(Nc2ccccn2)c2ccc3cccnc3c2O)cc1 (stereo not given) | 113* | 9 | /
Cc1nc(SCC(=O)N(c2ccccc2)c2ccccc2)n[nH]1 | -6 | -1 | 0
COc1cccc(NC(=O)CSc2nc3ccccc3c(=O)n2-c2ccc(Br)cc2)c1 | 56 | 5 | 0
CSc1sc(C(=O)/C=C/N(C)C)c(-c2ccccc2)c1C#N | 13 | / | 0
SMILES | NOMO-1 viab | STK33 kin inh | PD-1 reverse act
O=C(NCc1ccco1)c1cc(-c2cccc(Cl)c2)nc2ccccc12 | 23 | -4 | /
CN(C)CCN(C)Cc1cc([N+](=O)[O-])ccc1O | 19 | 1 | 1
CC(C)NC(=O)Nc1cccc2c1O[C@H](CN(C)Cc1ccc(C(F)(F)F)cc1)[C@@H](C)CN([C@@H](C)CO)C2=O | 48 | / | -2
COc1ccc(NC(=O)CSc2nc3sc4c(c3c(=O)n2-c2ccccc2)CCC4)c([N+](=O)[O-])c1 | 20 | 3 | /
Cc1c(C)c(C)c(CSc2ccccn2)c(C)c1C | 33 | / | 1
CCN(CC(=O)Nc1cccc(F)c1)S(=O)(=O)c1ccc(C)cc1 | 4 | 0 | 0
COc1ccc(S(=O)(=O)N(C)C[C@@H]2Oc3c(NC(=O)CCCCCC(=O)Nc4ccccc4N)cccc3C(=O)N([C@@H](C)CO)C[C@@H]2C)cc1 | 61 | / | 3
c1ccc2cc3c(Nc4ccc(N5CCOCC5)cc4)ccnc3cc2c1 | 136* | / | -1
C[C@@H]1CN([C@H](C)CO)C(=O)c2cc(NS(=O)(=O)c3ccc(F)cc3)ccc2O[C@H]1CN(C)Cc1ccc2c(c1)OCO2 | -6 | / | /
CCOc1ccc(C2(C)CC(C)(C)Nc3ccccc32)cc1 (stereo not given) | 114* | / | 1
Cc1cc(C)c(OC(=O)/C=C/c2cccs2)c(C)c1 | 13 | / | -1
Cc1ccccc1C(=O)N1N=C(c2ccc(Br)cc2)CC1c1nc2ccccc2[nH]1 (stereo not given) | 56 | / | -1
Cc1ccc(S(=O)(=O)N(C)C[C@@H]2Oc3ccc(NC(=O)Nc4ccc(C(F)(F)F)cc4)cc3C(=O)N([C@@H](C)CO)C[C@@H]2C)cc1 | 83* | 3 | -1
COC(=O)c1ccc(NC(=O)COc2cccc3ccccc23)cc1 | 6 | / | -1
CC(Sc1nc(N)cc(N)n1)C(=O)Nc1cccc(Cl)c1 (stereo not given) | 9 | -2 | -1
C[C@H](CO)N1C[C@H](C)[C@H](CN(C)Cc2ccc(C(=O)Nc3ccccc3N)cc2)Oc2ccc(NC(=O)C3CC3)cc2CC1=O | 127* | / | -5
COC(=O)c1ccccc1NC(=O)COc1ccc([N+](=O)[O-])c(C)c1 | 4 | 2 | 2
